# From PubChem BioAssay AID1508600 (Functional Genomics Laboratory (NCATS/FGL), 2020)
# About 3,700 (7%) of roughly 53,000 sequences were called active.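 The calls were made as follows: active = gene knockdowns whose robust z-score for IL-1 alpha signal is at least 2 or at most -2, so actives lie on both sides; inactive = the rest.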 Shown is part of a subset that was picked to be rich in actives.
# Experiment: Components of the Cytosolic LPS Sensing Pathway: Gene Identification via Genome-wide siRNA Screen;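 also: robust z of the log signal after scaling to non-targeting control siRNA wells of the plate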
# Conditions: RAW264.7 macrophages, IL-1a HTRF, actives lie on both sides, screened at 100 nM (by protocol), cells primed 5 h with Pam3CSK4 first
# Outline: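 Supernatant IL-1a by HTRF from RAW264.7 cells primed with Pam3CSK4 (5 hours) and transfected with LipidA (24 hour) after 48h siRNA knockdown at 100 nM; cell viability checked with CellTiter-Glo.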
row,Sequence,z-score
1,GCCACUCUUAGUGCUAACUTT against Tctn3,-1.25 (inactive)
2,GGAAAAACUGAGAAAACUUTT against Lyrm1,-2.41 (active)
3,GGAUCUUGAAGCCAAAUACTT against Ccdc127,2.56 (active)
4,GGAUGUGAAAUUCAAGCUUTT against Dhx34,-0.457 (inactive)
5,GGAACUGAAAUUCAGUUGGTT against Azin1,0.218 (inactive)
6,GCUGUUACUCUUAAACAAATT against Pdhx,0.254 (inactive)
7,GGUGUCUUUCUUCACUCUUTT against Olfr862,0.225 (inactive)
8,CGAACGUGAUGAGUUAUGGTT against Vmn1r83,-2.67 (active)
9,GGAAACUUCAGACUAGUCATT against Eif2s3y,-0.0291 (inactive)
10,CCUACCCAAACCUACUAAATT against Gpt2,-0.168 (inactive)
11,GGCUGCUUAGCUUUAAUGGTT against Ccdc177,-0.674 (inactive)
12,CAAGAAGGUCAUGUUAUUGTT against Olfr106-ps,0.495 (inactive)
13,CCUCAUGUCUGGCAUCUUGTT against Egr4,-1.7 (inactive)
14,CCAGAUAAUAAUUUGGAUGTT against Dhx9,0.0852 (inactive)
15,CGCGAGGAAGUCGAGGUAUTT against Pax2,1.17 (inactive)
16,GCACUUGUGACUAUAAAGUTT against Celf2,0.262 (inactive)
17,GGGCCUCCAUCCUACUAUGTT against Grina,1.65 (inactive)
18,GGACUUAUCAAGCUGGUUUTT against Rps25,-1.48 (inactive)
19,GGACAUCGAGCUUCAGAUCTT against Dnm1l,2.68 (active)
20,GGAAAUGUUCUUCAUGUCATT against 1110038F14Rik,-1.95 (inactive)
21,CCAAAGGUUACCAGGAAGCTT against Pcsk4,0.124 (inactive)
22,GGCCAGAUAUUAUAAGAAATT against Gtdc1,0.332 (inactive)

row,Sequence,z-score
1,GGUAACUAUGAAGAGAUCATT against Neu2,0.312 (inactive)
2,GUGACACCUUUAUGGAGAGTT against Olfr1271,0.267 (inactive)
3,GCACUUGUGACUUAUUGGATT against Vmn2r-ps11,0.506 (inactive)
4,GGACCAUAAAGUGUUACUATT against Tnrc6b,0.526 (inactive)
5,GCCAUGCUCACUGAACUUCTT against Nanp,-2.3 (active)
6,CCGUUCUGGCACAGAACAGTT against A830005F24Rik,1.41 (inactive)
7,GGUCUUCAUGAAAACCCUCTT against Polr2d,-0.967 (inactive)
8,GAACUCUUCCAGUGGAAGUTT against Dctpp1,-1.5 (inactive)
9,GGAAUUAGUCUCCAAAUAUTT against Sh2d1b1,0.604 (inactive)
10,GCGACAAUAUGAGUCACCUTT against Fsd1,-2.07 (active)
11,CCUGAAUUCAGUCUGUUUUTT against Depdc1b,-0.931 (inactive)
12,CGAACAGAAACAGUUAUUATT against Gbp2,1.01 (inactive)
13,CCCAAAGAUAGAGCUCUGUTT against Sec61a2,-1.94 (inactive)
14,GGCAAAGUGUCCCUCCGAATT against Skint7,2.06 (active)
15,CCACUUACAUGUCAGAUUATT against Slc30a6,1.09 (inactive)
16,GCCUCAAAAUGGCGGAACUTT against Casp8,-0.249 (inactive)
17,CCCACUUGUGGCAGUGUACTT against Stub1,0.818 (inactive)
18,GAUCUGGCUGCUUCUUACCTT against Porcn,-0.623 (inactive)
19,GCACAUGUCUGUGAUUCAATT against St8sia1,-0.166 (inactive)
20,GGACAAAGUCUAGAAACUATT against Lrrc2,0.26 (inactive)
21,GCUAGAGGAUGGCUGAGCUTT against Poll,-0.581 (inactive)
22,GGAGAUGAUCGACGAAGUATT against Tnnc1,0.914 (inactive)

row,Sequence,z-score
1,GGAUCUUCCUCAUCACCCUTT against Ube4a,0.657 (inactive)
2,GGCAAAUAAAUUCAGCAAGTT against Pum3,-0.0642 (inactive)
3,GGAAAUGAAGACAUACCUGTT against Olfr175,0.741 (inactive)
4,GGUCACUGCUAAAGCCUGATT against Stoml3,0.864 (inactive)
5,GCUGCCUCUCACCAAGUAUTT against Creb3l3,-1.43 (inactive)
6,GCGAUUGAAGUCUCAGGGATT against Nrde2,-1.03 (inactive)
7,UUCAAAUAAACUCUCUGCUTT against Krtap31-2,0.802 (inactive)
8,GGAAGCAAUGAUCAAUUAUTT against Ppp2r3c,0.752 (inactive)
9,GCAGUUGACCACAGAAAAUTT against BC061237,-1.35 (inactive)
10,GGCAUAUCCUCCUUAUCCATT against Dazl,-2.2 (active)
11,CCUCAUGUCUACAAAGUUATT against Gvin1,-1.14 (inactive)
12,GGAAAUCGAAUGAAUAACCTT against Klf12,3.45 (active)
13,GGCGAAUGAAGGUUUCUGGTT against Pex11b,-0.581 (inactive)
14,GGACCAGUUAAAGUCACCATT against Atp4b,-1.81 (inactive)
15,GCAACAAAAGGCCUAAUCATT against 4930550C14Rik,-1.74 (inactive)
16,CGAGAGCUAAAAAGAGUAATT against Chd1,0.42 (inactive)
17,CGUGGUUGUACAUAUUUGUTT against Trip10,0.39 (inactive)
18,GCCUAAAAAGAGUGGGUCATT against Mllt1,-2.73 (active)
19,GGCAUUUCAUGUAGCUAAATT against Spata18,2.04 (active)
20,CCUAAUGUUUAGAUCCAUATT against Gcm2,0.11 (inactive)
21,GGCUUCUACCUUCGAGACUTT against Carns1,-2.3 (active)
22,CCCUAGUUACCAAUUCCACTT against Olfr293,2.61 (active)

row,Sequence,z-score
1,CCCAUACUGUCACUUUAAGTT against H2bc8,-2.23 (active)
2,GAUUUUCCUGCUCACAAUGTT against Olfr1269,1.03 (inactive)
3,GGAAAACAACACGAUGAAATT against Tex13b,-1.72 (inactive)
4,GGAAGAUGGGCGACUCUAUTT against Pkmyt1,0.176 (inactive)
5,GGAAAUGAUCUCUUUUGGATT against Bbs2,-0.734 (inactive)
6,CCAGCAAGUAAAACAAGCUTT against Olfr803,0.998 (inactive)
7,GGGUUCUCAAGGUUGCAUUTT against Frs3,1.15 (inactive)
8,CGAAAAAGGGCUUUUAACUTT against Ndufs1,0.757 (inactive)
9,GGAAUUUGAAUCACGUUUGTT against Hprt,1.72 (inactive)
10,GGUCAAGUCAAGAGUGAGATT against BC048562,0.2 (inactive)
11,GCAUUUAUAAUUGCUGAACTT against Cbx1,-0.637 (inactive)
12,GGAUUGCUGUAAAAUACAATT against Cdkn2aipnl,2.16 (active)
13,UCUUACACUUCGUGUUCCATT against Gpr6,3.12 (active)
14,GGUCAAUGUGAUUGAGGAUTT against Acap1,0.869 (inactive)
15,CGUGUAACACACGAUUAGATT against Myot,0.587 (inactive)
16,UUGAACAGUGGAACAAUGATT against Fbxo27,2.59 (active)
17,CGAGCUGAACAGAAUGAUATT against Krt85,0.265 (inactive)
18,CCCAGUAAUAUGAAAAGAGTT against Gucy2f,-0.408 (inactive)
19,GCUGGAUUAUUUGAGAGUCTT against Trim62,2.17 (active)
20,GGAGAAUAAUAAGCUGGAATT against Hap1,0.12 (inactive)
21,CCUUCUUCUUACUGAUAAUTT against Olfr1276,-0.471 (inactive)
22,GGAUUUCAUCUGGUACCUGTT against Ceacam19,-0.0176 (inactive)

row,Sequence,z-score
1,GGCAGGUUUUUGAACUGGUTT against Olfr725,2.28 (active)
2,GGAACAAACCAAGUUCACATT against Kcnip2,-0.66 (inactive)
3,GGACUUUGUGGACAAAAUUTT against Ift20,-1.64 (inactive)
4,GGACAUGGCUUUAUAACCUTT against Dcdc5,0.256 (inactive)
5,GCUUCAGGAGCUCUACUGUTT against Catsper3,-0.736 (inactive)
6,GGCAUAUCUGAGGUGAAUCTT against Sec23b,-1.57 (inactive)
7,CCUGUGAGGCCAUUGAUUCTT against Acsbg1,-1.33 (inactive)
8,GGUCUUUCCCAGGAUUCCATT against Rab19,-0.837 (inactive)
9,GCCAAGCUUAAGAACUUAATT against Oas3,1.51 (inactive)
10,GCACCUGGUGAAUUUUACCTT against Tmem106c,-0.85 (inactive)
11,GCCAGCUUUUAGUAUCAACTT against Sun1,2.4 (active)
12,GGAUUCAAGGAAGGCCUUCTT against Myl7,-0.146 (inactive)
13,GCUUGACUUUGAAAGUCCATT against Gm11733,-1.54 (inactive)
14,GGCCAGGAGAAGAUUGAACTT against Ccdc42,0.00447 (inactive)
15,GGAUGCUAGACUAAUACUATT against Slc25a32,1.3 (inactive)
16,GGCUUCAAGCUAUUCAUGATT against Dgkb,0.126 (inactive)
17,GGAUAUCAUAUUUUCUCAGTT against Fam71d,0.0644 (inactive)
18,GGAGACAGAGAAGAUUUGUTT against Mia2,-0.21 (inactive)
19,GGAGAAGAGGACAGAAGCCTT against Akt1s1,0.757 (inactive)
